PERK inhibitor – block of dimerizer-induced PERK translation repression, primary screen, PERK inhibitor project, CHO PERK-DD cells, SEAP luminescence, HTS; Eukaryotic translation initiation factor 2-alpha kinase 3 (Homo sapiens), Q9NZJ5; CHO PERK-DD fusion, SEAP luminescence translation reporter; inhibition, % at 5.6 µM; 220,000 tested, 0.17% active; AID 1416, 2008;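 active means inhibition above the mean inhibition of all tested compounds plus 3 SD, set separately per screening campaign, cut at about 2.9% in these data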;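 further: PERK kinase domain activated by AP20187 dimerizer at 100 nM; 0% = DMSO with dimerizer and 100% = rapamycin at 8.4 µM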
PABP1 MLLE inh – inhibitors of PABP1 MLLE–PAM2 peptide binding, primary screen, biochemical, fluorescence polarization, FITC-PAM2, GST-MLLE; Polyadenylate-binding protein 1 (Homo sapiens), P11940; 360,000 tested, 0.36% active; inhibition, % at 20 µM; in the data active means inhibition above about 35%, passing the limit was not always enough;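 further: plate controls were DMSO wells with GST-MLLE for no effect and wells lacking GST-MLLE protein for full effect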
PABP FP inh – PABP poly(A) RNA binding inhibitors, primary screen, biochemical, fluorescence polarization, uHTS. inhibition, % at 35 µM. AID 2014, 2009. 290,000 tested, 1% active;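 further: calls also rest on retests at 20 µM and on dose response follow-up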
eIF4H FP inh – human eIF4H binding inhibitors, primary screen, translation initiation inhibitor project, biochemical, uHTS, fluorescence polarization | eIF4H fluorescence polarization binding assay | 290,000 tested, 0.94% active | inhibition, % at 35 µM | Eukaryotic translation initiation factor 4H (Homo sapiens), Q15056;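 further: calls also rest on retests at 20 µM and on dose response follow-up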
GRK2 aptamer HTS – compounds blocking aptamer binding on GRK2 – biochemical, human GRK2, bead flow cytometry, HTS, primary screen; Beta-adrenergic receptor kinase 1 (Homo sapiens), P25098; FAM-aptamer displacement from GRK2; inhibition of aptamer binding, % at 10 µM; 330,000 tested, 0.59% active; AID 488847, 2010;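 active means inhibition of aptamer binding above 40%, roughly 3 SD of noise, on plates passing a quality check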;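 further: median bead fluorescence of bound FAM aptamer so fluorescent compounds give negative values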
Starred values were filed as active, the others as inactive; i = inactive; ? = inconclusive; nt = not tested or not shown; + = active, no number. Rows were chosen to be rich in hits. Some 1.9% of all compounds tested hit in one or more screens of this group. Unless noted, how the calls were made is not given here.

SMILES	PERK inhibitor	PABP1 MLLE inh	PABP FP inh	eIF4H FP inh	GRK2 aptamer HTS
O=C1Nc2cc(Cl)cnc2N2CCCC12 (stereo not given)	0	4	-18	61*	2
CCN1CC(=O)Nc2cc(S(=O)(=O)N3CCOCC3)ccc21	3.7*	-2	3	-5	2
O=S(=O)(c1ccc(NC(=S)Nc2ccc3c(c2)OCO3)cc1)N1CCOCC1	-1	22	2.8*	94*	0
CCOC(=O)C1=C(N)n2c(s/c(=C\c3ccco3)c2=O)=C(C(=O)OCC)C1c1ccco1 (stereo not given)	-1	-4	86*	97*	0
O=Cc1c(-c2ccc(Cl)cc2)oc2ccc(O)cc12	nt	-21	nt	nt	2
C=CCOC(=O)C(C#N)c1nc2ccccc2nc1N1CCN(Cc2ccccc2)CC1 (stereo not given)	0	0	73*	57*	8
C=CCc1cccc2cc(C(=O)Nc3ccc(S(=O)(=O)Nc4nnc(CC)s4)cc3)c(=O)oc12	1	16	8.6*	67*	0
CCOC(=O)c1ccc(N2C(=O)C(O)=C(C(C)=O)C2c2ccc([N+](=O)[O-])cc2)cc1 (stereo not given)	nt	2	-3	-14	1
CC(C)Cc1cc(C(=O)NCc2cccs2)no1	3.4*	0	-16	-3	5
O=C(CSc1nnc(NC(=O)C2CC2)s1)NCc1ccccc1Cl	nt	-3	4	-9	4
O=C1CC(Sc2ncccn2)C(=O)N1c1ccccc1C(F)(F)F (stereo not given)	0	25	9	0	0
CC(C)(C)C(=O)Nc1ccccc1N1CCN(C(=O)c2ccc(Cl)cc2)CC1	-1	-5	1.9*	86*	0
O=C(Cc1ccccc1)NCC(=O)Nc1ccccc1Br	nt	2	3	-4	0
CCN(Cc1cc2ccccc2[nH]c1=O)C(=O)c1cccc([N+](=O)[O-])c1	-1	nt	-3	4	1
O=C(NC1CCCC1)C1CCN(C(=O)c2cccc(Cl)c2)CC1	nt	0	3	-8	1
C=CCN1CN(S(=O)(=O)c2cccs2)c2nc3ccccc3nc21	-2	-15	98*	82*	1
O=C(CSc1ccccn1)Nc1ccccc1F	0	6	-3	-7	0
CCC(=O)/C=C1/Sc2ccc(OC)cc2N1CC	0	31	3	7	0
CCN1CCN(C(=O)c2ccc3c(c2)S(=O)(=O)c2ccccc2C3=O)CC1	1	0	0	6	11
CC(C(=O)Nc1ccccc1C#N)N1C(=O)NC2(CCCCCC2)C1=O (stereo not given)	nt	4	nt	nt	nt
Cc1cc(=O)n(CCO)c(O)c1C#N	1	23	?	?	0
CCCCNC(=S)N(C)/N=C/c1ccc(OCc2ccc(C(=O)OC)cc2)c(OC)c1	0	-9	61*	3	0
CN1C=CC=C/C1=C1/N=C(c2ccccc2)OC1=O	0	-6	8	2	0
O=C(CSc1nccn1Cc1ccco1)Nc1ccccc1	nt	-3	6	-1	4
CCN1CCN(c2c(/C=C3\SC(=S)N(Cc4ccco4)C3=O)c(C)c(C#N)c(=O)n2C)CC1	1	-93	53*	?	0
SMILES	PERK inhibitor	PABP1 MLLE inh	PABP FP inh	eIF4H FP inh	GRK2 aptamer HTS
CN(C)CCCN1C(=O)c2cccc3c([N+](=O)[O-])ccc(c23)C1=O	-1	57*	4	?	0
Cc1cc(C)cc(-n2cc[nH]c2=S)c1	2	-25	-11	0	2
CCc1nc(CN2CCN(c3cc(C(F)(F)F)ccn3)CC2)c(C)[nH]1	-1	-6	-12	-2	1
C[N+](C)(C)CCN(Cc1ccc(Cl)cc1)c1ccccn1	0	-131	78*	-2	0
CC(NC(=O)c1ccco1)c1nc(-c2ccccc2Cl)no1 (stereo not given)	nt	6	5	-9	0
Cc1ccc(/C=C/C(=O)Nc2nccs2)o1	0	11	-2	72	1
Cc1ccc2nc3c(cc(C#N)c(=O)n3CC3CCCO3)c(=O)n2c1 (stereo not given)	1	nt	57*	32*	nt
CCOC(=O)c1c(-c2ccc(C)c(C)c2)csc1NC(=O)C1CC=CCC1C(=O)O (stereo not given)	0	-7	4	0	0
O=C1C(Cc2ccc(O)cc2)NC(=S)N1c1ccccc1 (stereo not given)	3.0*	-52	-9	-8	0
CCOC(=O)c1ccc(NC(=O)CSc2nc(C)cc(=O)[nH]2)cc1	1	-7	18*	81*	9
O=C1Nc2ccccc2SC1=Cc1ccccc1	nt	32	nt	nt	nt
CC(C)C1NC2(C(=O)c3ccccc3C2=O)C2C(=O)N(c3ccc(F)cc3)C(=O)C12 (stereo not given)	0	39	39*	51*	0
CCN(CC)C(=O)Cn1ncc2c1-c1ccccc1OC2	1	4	-22	63*	1
COc1ccc(CCNC(=O)COC(=O)CCC(=O)c2ccc(F)cc2)cc1OC	1	-13	-2	-9	0
O=C(Nc1cc(S(=O)(=O)Nc2ccc(Cl)cc2)ccc1N1CCCCC1)c1ccc(F)cc1Cl	-1	43*	11	8	0
S=C(NCC1CCCO1)c1ccc(Br)cc1 (stereo not given)	nt	28	6	-3	2
Cc1cc(-c2ccco2)c(C#N)c2nc3ccccc3n12	-1	16	88*	88*	1
Cc1ccccc1Nc1nc(Cl)c(C=O)s1	0	-38	31*	78*	0
Cc1c(Cl)cccc1NC(=O)C1CC2CCC1C2 (stereo not given)	nt	-4	nt	nt	0
CC1=NN(c2ccccc2)C(=O)/C1=C/C=C/C=C/N(C)C	0	-158	-6	?	8
O=C(O)c1cccc(NC(=S)N/N=C/c2ccccc2OCc2ccc(Br)cc2)c1	1	30	5	42	0
CSc1nc(N)cc(=O)[nH]1	2	11	+	61	3
Cc1cccnc1NC(=S)NC(=O)c1cccs1	1	39*	3	-4	1
CCOC(=O)C1CCN(C(=O)COC(=O)CSc2ccc([N+](=O)[O-])cc2)CC1	nt	42*	nt	nt	2
CCOC(=O)c1sc(N)c(C#N)c1COC(=O)CNC(=O)c1ccccc1	0	-104	126*	133	3
O=C(O)c1ccc(NC(=O)C(c2ccccc2)c2ccccc2)cc1	nt	6	10	2	1
CN(Cc1cnc2nc(N)nc(N)c2n1)c1ccc(C(=O)NC(CCC(=O)O)C(=O)O)cc1 (stereo not given)	nt	67*	nt	nt	nt
COc1ccc(NC(=O)Nc2nc3c(s2)CCCC3)cc1	0	0	+	80*	0

Bioassay records: PubChem, several laboratories
